Data reported in PubChem BioAssay (NCATS).
Inconclusive results are not listed. Unless noted, calls come from the whole dose curve; as a rule, active = well fitted curve in either direction with a large enough effect (not every such curve was filed as active); inconclusive = small, poorly fitted or top-dose-only effect, or another doubt; inactive = flat fitted curve, though single readings scatter.

Tests used:
[1] = AP1 Signaling Pathway (AID 357); conditions: ME-180 AP-1-bla reporter, EGF-induced, beta-lactamase ratio, 5 h; at 17.2 µM (top of the series) unless noted; note: % is set by controls: 0 for no effect and ±100 for the full control effect
How it was run: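 AP-1-bla ME-180 cells with beta-lactamase reporter under AP-1 response element, stimulated with EC50 EGF; compounds titrated, 5 hours at 37 degrees Celsius. CCF4 read at 460/530 nm ratio; positive and negative modulators judged by AC50.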

[2] = NFAT Signaling Pathway (AID 444); conditions: Jurkat NFAT-bla M1, carbachol, beta-lactamase ratio, 5 h; at 17.2 µM (top of the series) unless noted;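 note: carbachol stimulus at about its EC50 of 1 µM final; % is set by controls: 0 for no effect and ±100 for the full control effect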
How it was run: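 Jurkat cells carrying an NFAT-driven β-lactamase reporter and co-transfected muscarinic M1 receptor were treated with compound plus carbachol (1 uM final, an EC50 level) for 5 h at 37 °C. CCF4 loading followed for 1 h at RT; 460/530 nm ratio gave %activity.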

[3] = Stat Signaling Pathway (AID 446); conditions: ME-180 SIE beta-lactamase reporter, IL-6 stimulated, 5 h; at 17.2 µM (top of the series) unless noted;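 note: ME-180 cervical cancer cells given 40 pM IL-6 alongside compound; SIE-controlled beta-lactamase reporter measured as 460/530 nm FRET emission ratio; % is set by controls: 0 for no effect and ±100 for the full control effect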
How it was run: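 ME-180 cells carrying a SIE-driven beta-lactamase reporter are stimulated with 40 pM IL-6 for 5 h at 37C in the presence of compound. The 460/530 nm FRET substrate ratio is read after 2.5 h at RT. Data are normalised to 300 pM IL-6 and to 125 nM JAK inhibitor controls.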

[4] = biological target: Glucocorticoid receptor (Homo sapiens) (UniProt P04150); test: GR-GFP Redistribution (AID 450;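 active = compounds whose dose series gives a full or clear partial fitted curve of increased nuclear translocation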; note: potency is the fitted concentration of half-maximal effect)
Chain of Glucocorticoid receptor (Homo sapiens) (P04150 whole entry, looked up): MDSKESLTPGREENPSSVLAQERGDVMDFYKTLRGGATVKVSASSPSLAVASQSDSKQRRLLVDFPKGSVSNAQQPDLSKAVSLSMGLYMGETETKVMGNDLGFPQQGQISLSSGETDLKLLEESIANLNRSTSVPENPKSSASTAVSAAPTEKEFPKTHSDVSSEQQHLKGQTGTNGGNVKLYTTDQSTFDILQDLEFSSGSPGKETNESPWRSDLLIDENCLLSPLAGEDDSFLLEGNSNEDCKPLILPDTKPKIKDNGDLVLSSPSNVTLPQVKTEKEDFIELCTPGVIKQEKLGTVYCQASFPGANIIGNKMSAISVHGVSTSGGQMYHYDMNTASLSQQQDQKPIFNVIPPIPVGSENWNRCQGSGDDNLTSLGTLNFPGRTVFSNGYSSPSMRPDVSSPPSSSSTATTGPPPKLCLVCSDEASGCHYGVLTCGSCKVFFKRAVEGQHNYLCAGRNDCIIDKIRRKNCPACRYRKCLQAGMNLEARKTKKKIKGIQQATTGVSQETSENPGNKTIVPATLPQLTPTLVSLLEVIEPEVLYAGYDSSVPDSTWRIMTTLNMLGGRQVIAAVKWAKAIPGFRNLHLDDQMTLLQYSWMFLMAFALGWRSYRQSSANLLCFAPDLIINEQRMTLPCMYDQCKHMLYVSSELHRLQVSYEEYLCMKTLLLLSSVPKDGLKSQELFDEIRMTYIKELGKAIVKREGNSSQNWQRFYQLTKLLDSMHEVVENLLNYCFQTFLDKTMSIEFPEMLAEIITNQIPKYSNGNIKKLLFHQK

Cc1cc(C)n2c3c(c(C#N)c2n1)CC(C)(C)OC3
inactive: activity change, negative = inhibition [1] 5.4% | activity change, negative = inhibition [2] -2.38% | activity, negative = inhibition [3] -0.114% | Potency [4] > 20.6 µM

CC12CN3CC(C)(CN(C1)C3c1ccc(Cl)cc1Cl)C2O (centres undefined)
inactive: activity change, negative = inhibition [1] 3.94% | activity change, negative = inhibition [2] -12% | activity, negative = inhibition [3] 3.23% | Potency [4] > 20.6 µM

CCOC(=O)CC(=O)CSc1nnc2sc3ccccc3n12
inactive: activity change, negative = inhibition [1] 6.11% | activity change, negative = inhibition [2] -0.0909% | activity, negative = inhibition [3] 7.94% | Potency [4] > 20.6 µM

Cc1ccc(N(CN2C(=O)C3CC=CCC3C2=O)C(=O)c2ccco2)cc1Cl (centres undefined)
inactive: activity change, negative = inhibition [1] -4.76% | activity change, negative = inhibition [2] 9.09% | activity, negative = inhibition [3] -11% | Potency [4] > 20.6 µM

Cc1cc(C)c2c(N)c(C(=O)c3ccccc3)oc2n1
inactive: activity change, negative = inhibition [1] 1.21% | activity change, negative = inhibition [2] 3.96% | activity, negative = inhibition [3] -8.9% | Potency [4] > 20.6 µM

CC(=O)N1CCC2(CC1)C(C#N)=C(N)Oc1n[nH]c(C(F)(F)F)c12
inactive: activity change, negative = inhibition [1] 8.06% | activity change, negative = inhibition [2] -24.1% | activity, negative = inhibition [3] 5.71% | Potency [4] > 20.6 µM

C/C(=N\O)C(=O)NCCCNCCCN(C)C
inactive: activity change, negative = inhibition [1] 2.66% | activity change, negative = inhibition [2] -0.0528% | activity, negative = inhibition [3] 14.2% | Potency [4] > 20.6 µM

COC(=O)C(NC(=O)c1ccccc1)(Nc1nc(C)cs1)C(F)(F)F (centres undefined)
inactive: activity change, negative = inhibition [1] 20% | activity change, negative = inhibition [2] 6.46% | activity, negative = inhibition [3] -6.57% | Potency [4] > 20.6 µM

O=C1C=C(O)CC(c2ccco2)C1 (centres undefined)
inactive: activity change, negative = inhibition [1] 10.5% | activity change, negative = inhibition [2] -7.18% | activity, negative = inhibition [3] 3.18% | Potency [4] > 20.6 µM

CC(NC(=O)NCc1cccnc1)(C(F)(F)F)C(F)(F)F
inactive: activity change, negative = inhibition [1] 12.2% | activity change, negative = inhibition [2] -2.79% | activity, negative = inhibition [3] 2.04% | Potency [4] > 20.6 µM

CCOC(=O)c1cc2c(=O)n3cccc(C)c3nc2n(Cc2cccnc2)c1=N
inactive: activity change, negative = inhibition [1] 13.7% | activity change, negative = inhibition [2] -26.5% | activity, negative = inhibition [3] 12% | Potency [4] > 20.6 µM

CCOC(=O)Cc1nnc(Nc2cccc(O)c2)c2ccccc12
inactive: activity change, negative = inhibition [1] -12.7% | activity change, negative = inhibition [2] -6.58% | activity, negative = inhibition [3] -17.1% | Potency [4] > 20.6 µM

CCOC(=O)c1ccccc1OCc1cc(/C=N/n2cncn2)ccc1OC
inactive: activity change, negative = inhibition [1] -21.7% | activity change, negative = inhibition [2] 8.94% | activity, negative = inhibition [3] -6.04% | Potency [4] > 20.6 µM

Oc1ccc2ccccc2c1/C=N/n1cnnc1
inactive: activity change, negative = inhibition [1] -5.14% | activity change, negative = inhibition [2] 6.11% | activity, negative = inhibition [3] -0.766% | Potency [4] > 20.6 µM

Clc1cccc(-c2nn3c(-c4cccc(Cl)c4)nnc3s2)c1
inactive: activity change, negative = inhibition [1] -10.3% | activity change, negative = inhibition [2] 1.34% | activity, negative = inhibition [3] 2.11% | Potency [4] > 20.6 µM

O=P(Cc1nnco1)(c1ccccc1)c1ccccc1
inactive: activity change, negative = inhibition [1] -8.6% | activity change, negative = inhibition [2] -9.88% | activity, negative = inhibition [3] -0.63% | Potency [4] > 20.6 µM

COC(=O)CSc1nnc(C)c(=O)[nH]1
inactive: activity change, negative = inhibition [1] 0.589% | activity change, negative = inhibition [2] 3.42% | activity, negative = inhibition [3] 5.67% | Potency [4] > 20.6 µM

Cc1ccc2cc(CNC(C)C)c(=O)[nH]c2c1
inactive: activity change, negative = inhibition [1] 3.13% | activity change, negative = inhibition [2] -10.3% | activity, negative = inhibition [3] -4.43% | Potency [4] > 20.6 µM

O=C(NCCO)c1cccc2c1C(=O)c1ccccc1-2
inactive: activity change, negative = inhibition [1] 9.17% | activity change, negative = inhibition [2] 2.44% | activity, negative = inhibition [3] 10.7% | Potency [4] > 20.6 µM

COc1ccc(OCC(=O)OCCN(C)C)cc1
inactive: activity change, negative = inhibition [1] 7.78% | activity change, negative = inhibition [2] 11.6% | activity, negative = inhibition [3] -3.32% | Potency [4] > 20.6 µM

COc1ccc(CC(=O)n2c(CC#N)nc3ccccc32)cc1OC
inactive: activity change, negative = inhibition [1] -7.74% | activity change, negative = inhibition [2] 10.4% | activity, negative = inhibition [3] -5.7% | Potency [4] > 20.6 µM

COc1ccc(CCNC(=O)c2ccc(=O)[nH]n2)cc1OC
inactive: activity change, negative = inhibition [1] -1.15% | activity change, negative = inhibition [2] -8.89% | activity, negative = inhibition [3] 3.06% | Potency [4] > 20.6 µM

COc1ccccc1-c1c(C)oc2c(CN3CCN(C)CC3)c(O)ccc2c1=O
inactive: activity change, negative = inhibition [1] 1.13% | activity change, negative = inhibition [2] 5.13% | activity, negative = inhibition [3] 4.08% | Potency [4] > 20.6 µM

COc1ccccc1-c1nnc2sc(COc3ccccc3)nn12
inactive: activity change, negative = inhibition [1] -9.17% | activity change, negative = inhibition [2] 13.4% | activity, negative = inhibition [3] -10.5% | Potency [4] > 20.6 µM

O=C1C2ON(c3ccccc3)C(c3ccncc3)C2C(=O)N1c1ccc(Br)cc1 (centres undefined)
inactive: activity change, negative = inhibition [1] -1.42% | activity change, negative = inhibition [2] 10.7% | activity, negative = inhibition [3] -10.2% | Potency [4] > 20.6 µM

COc1ccc(OCC(=O)N2CCN(C(=O)c3cccc4ccccc34)CC2)cc1
inactive: activity change, negative = inhibition [1] -4.98% | activity change, negative = inhibition [2] 5.36% | activity, negative = inhibition [3] -1.16% | Potency [4] > 20.6 µM
